JMJD2A Tudor – JMJD2A Tudor domain (human) inhibition. 390,000 compounds, 4.4% hits. Potency, µM (titrated, usually from 114 µM), inactives show at the highest dose activity change, negative = inhibition, actives largely listed as inhibitors. AID 504339. O75164. AlphaScreen JMJD2A-Tudor / H3K4me3 peptide binding; also: % is scaled to controls: 0 for no effect and ±100 for the full control effect; nearly all actives have a fitted effect of over 50% in size
HP1b binding inh – HP1-beta chromodomain-methylated histone interaction inhibition | AlphaScreen HP1-beta / biotin-H3K9me3 peptide binding | Potency, µM (top dose mostly 114 µM), for the others: at the top dose activity change, negative = inhibition, usual class: inhibitors | 390,000 compounds, 0.56% hits; also: nearly all actives have a fitted effect of over 70% in size
Target sequence (P83916 whole entry, looked up): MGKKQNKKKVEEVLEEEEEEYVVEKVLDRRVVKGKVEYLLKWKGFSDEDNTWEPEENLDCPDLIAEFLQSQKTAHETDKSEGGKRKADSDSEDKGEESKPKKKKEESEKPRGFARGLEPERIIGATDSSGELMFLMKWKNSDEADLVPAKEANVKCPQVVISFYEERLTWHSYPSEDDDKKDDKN
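HP1-beta protein (50 nM final) preincubated 30 min at room temperature with biotinylated H3(1-18)K9me3 peptide (50 nM) in PBS pH 7.4, 0.01% Tween-20, then compound added for 30 min. AlphaScreen streptavidin donor/nickel chelate acceptor beads (10 ug/mL final), 30 min dark, luminescence read.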
Sfp PPTase inh – inhibitors of Bacillus subtilis Sfp phosphopantetheinyl transferase | AID 1490 | Potency, µM, for inactives: largest response in the series, negative = inhibition, usual class: inhibitors | Q9F4F7 | Biochemical Sfp PPTase activity, qHTS | 310,000 compounds, 3.5% hits;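 also: the enzyme is Sfp with the accession as filed and its product quenches rhodamine fluorescence; 0% = enzyme reaction without inhibitor and -100% = no enzyme wells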
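Fluorescence-quenching assay: 15 nM Sfp-PPTase preincubated 15 min at room temperature with compound, then 5 uM rhodamine-CoA and 12.5 uM BHQ-2-labelled YbbR peptide added. Fluorescence (ex 525/em 598 nm) read at start and after 30 min; difference gives rate.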
G9a block – inhibitors of human histone lysine methyltransferase G9a | G9a H3K9 monomethylation, AlphaScreen, 2 h | Potency, µM (highest dose often 102 µM), for inactives: top-dose activity, negative = inhibition, hits mostly inhibitors | AID 504332 | Q96KQ7 | 350,000 compounds, 8.8% hits; also: % is scaled to controls: 0 for no effect and ±100 for the full control effect; nearly all actives have a fitted effect of over 75% in size
Target sequence (Q96KQ7 913-1193 limits assumed): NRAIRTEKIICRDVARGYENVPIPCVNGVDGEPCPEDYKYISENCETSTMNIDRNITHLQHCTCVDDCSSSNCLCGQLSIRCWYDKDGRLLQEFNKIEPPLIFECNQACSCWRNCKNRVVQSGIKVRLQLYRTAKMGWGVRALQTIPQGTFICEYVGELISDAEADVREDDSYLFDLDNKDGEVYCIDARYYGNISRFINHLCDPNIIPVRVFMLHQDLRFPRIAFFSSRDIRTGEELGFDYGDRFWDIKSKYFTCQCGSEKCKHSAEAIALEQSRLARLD
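G9a (20 nM) was preincubated 15 min with compound, then reacted 2 h at room temperature with 500 nM biotin-H3K9 peptide and 20 µM SAM. Monomethyl-H3K9 detected by AlphaScreen using anti-H3K9me1 antibody.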
L3MBTL1 block – L3MBTL1 (human) inhibition; 230,000 compounds, 0.66% hits; Potency, µM (series often up to 57.1 µM), inactives show at the highest dose activity, negative = inhibition, most hits filed as inhibitors; Q9Y468; AlphaScreen L3MBTL1–H3K9me1 peptide binding; AID 485360; also: % is scaled to controls: 0 for no effect and ±100 for the full control effect; nearly all actives have a fitted effect of over 60% in size
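AlphaScreen assay: L3MBTL1 (50 nM final) was preincubated 30 min at room temperature with biotinylated H3(1-15)K9me1 peptide (75 nM final), then 30 min with library compounds; streptavidin donor and nickel chelate acceptor beads (10 ug/mL final) added, 30 min dark.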
BAZ2B inh – blocks human BAZ2B. Q9UIF8. AlphaScreen BAZ2B-H3K14Ac peptide displacement. AID 504333. Potency, µM (top dose mostly 114 µM), inactives show top-dose activity change, negative = inhibition, usual class: inhibitors. 360,000 compounds, 4.4% hits; also: % is scaled to controls: 0 for no effect and ±100 for the full control effect; nearly all actives have a fitted effect of over 60% in size
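Inhibition is scored as reduced AlphaScreen emission. The BAZ2B/b-H3(5-23)K14Ac complex (50 nM each) in PBS pH 7.4, 0.01% Tween-20 meets compound (up to 110 uM) for 30 min at RT before bead addition.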
Active calls of the source: *; ! = not confirmed by another sample; [ ] = remark or other dose. Hits are enriched below; roughly 12% of the tested compounds scored in any of these assays. Calls follow the shape of the dose curve; as a rule, active = well fitted curve in the direction sought with a large enough effect; inconclusive = small, poorly fitted or top-dose-only effect, or another doubt; inactive = no such curve, though single readings can be large; an effect the other way counts as inactive or inconclusive. Potency is read from the fitted curve at half-maximal effect.

How did COc1ccc(S(=O)(=O)NC2(C(F)(F)F)NC(=O)N(CCc3ccc(OC)c(OC)c3)C2=O)cc1 (stereo unspecified) do in these assays?
JMJD2A Tudor: -10%; HP1b binding inh: 27%; Sfp PPTase inh: 13%; G9a block: 50µM*!; BAZ2B inh: -17%

Results for CSCCC(NC(=O)c1ccccc1)C(=O)Nc1ccncc1 (stereo unspecified) ?
JMJD2A Tudor: -16%; HP1b binding inh: inconclusive; G9a block: -15%[12.7 µM]; L3MBTL1 block: -6%; BAZ2B inh: -18%

Results for CSCCC(NC(=O)c1cccc(C)c1)C(=O)NCc1cccs1 (stereo unspecified) ?
JMJD2A Tudor: -14%; HP1b binding inh: 16%; L3MBTL1 block: 6%

What do the screens show for `CC1CCCC(NC(=O)COC(=O)c2n[nH]c3ccccc23)C1C` (stereo unspecified)?
JMJD2A Tudor: -10%; HP1b binding inh: 22%; L3MBTL1 block: 2%

Results for C=C1C[C@@]23CC[C@H]4[C@@](C)(CCC[C@@]4(C)C(=O)OC4OC(CO)C(O)C(O)C4O)[C@@H]2CC[C@]1(OC1OC(CO)C(O)C(O)C1OC1OC(CO)C(O)C(O)C1O)C3 (stereo partly specified) ?
G9a block: -5%[59 µM]

How did Cc1ccc[n+](CC(=O)c2ccc(Br)cc2)c1 do in these assays?
JMJD2A Tudor: -12%; HP1b binding inh: 38%; Sfp PPTase inh: 14%; G9a block: -4%[59 µM]; L3MBTL1 block: 2%; BAZ2B inh: 5%

How did CCOC(=O)c1cc2c(=O)n3ccccc3nc2n(C(C)C)c1=NC(=O)c1ccncc1 do in these assays?
JMJD2A Tudor: inconclusive; HP1b binding inh: -7%; Sfp PPTase inh: 15%; G9a block: 56µM*; L3MBTL1 block: 2%; BAZ2B inh: 0%

How did O=C(NC1CCCCC1)c1ccc2c(c1)N(Cc1cccc(Cl)c1)C(=O)c1ccccc1S2(=O)=O do in these assays?
JMJD2A Tudor: -16%; HP1b binding inh: 27%; G9a block: -15%[59 µM]; BAZ2B inh: 0%

How did C=C1CC[C@H](O)C/C1=C/C=C1\CCC[C@]2(C)[C@@H]([C@H](C)/C=C/[C@H](C)C(C)C)CC[C@@H]12 do in these assays?
JMJD2A Tudor: inconclusive; HP1b binding inh: 4%; G9a block: 14µM*; L3MBTL1 block: -6%; BAZ2B inh: -26%

How did Cc1cc(-c2ccccc2)c2c(=O)n(-c3ccccc3)[nH]c2n1 do in these assays?
JMJD2A Tudor: -34%; HP1b binding inh: 5%; Sfp PPTase inh: -14%; G9a block: 11µM*; L3MBTL1 block: inconclusive; BAZ2B inh: inconclusive

Results for CO/N=C(\Cn1ncc(NC2CCCCC2)c(Br)c1=O)c1ccc(Cl)cc1 ?
JMJD2A Tudor: -4%; HP1b binding inh: 16%; Sfp PPTase inh: -12%; G9a block: 15%[12.7 µM]; L3MBTL1 block: 1%; BAZ2B inh: -5%

Results for Cc1cc(C(=O)CSc2nnc(N)s2)c(C)n1-c1c(C)n(C)n(-c2ccccc2)c1=O ?
JMJD2A Tudor: -24%; HP1b binding inh: 1%; Sfp PPTase inh: -9%; G9a block: 50µM*; BAZ2B inh: -9%

Results for CC(=O)Nc1ccc(S(=O)(=O)NNC(=O)c2cccc(Cl)c2)cc1 ?
JMJD2A Tudor: -24%; HP1b binding inh: 22%; Sfp PPTase inh: -26%; G9a block: 5.6µM*; L3MBTL1 block: 3%; BAZ2B inh: -9%

Results for CC(=O)c1ccc(NC(=O)CSc2ccc3nnc(-c4ccccn4)n3n2)cc1 ?
JMJD2A Tudor: 32µM*; HP1b binding inh: 46%; Sfp PPTase inh: 8%; G9a block: 89%; BAZ2B inh: 1%

What do the screens show for `CCCCN(C(=O)CSc1nnc(-c2ccco2)o1)c1c(N)n(Cc2ccccc2)c(=O)[nH]c1=O`?
JMJD2A Tudor: -23%; HP1b binding inh: 13%; Sfp PPTase inh: inconclusive; G9a block: inconclusive; L3MBTL1 block: 3%; BAZ2B inh: -9%

Screens deposited in PubChem BioAssay by National Center for Advancing Translational Sciences (NCATS).
